Measured values from publication PMC5540273 (PLoS ONE, 2017).

Columns and labels:
Settings in all cases: concentration: 1 μM, replicates: in singlicate; n = 1
MEK5 = tested on: T1, MEK5
T1 construct: gene MAP2K5

MEK6 = tested on: T2, MEK6
T2 construct: gene MAP2K6

MELK = tested on: MELK
MERTK = tested on: MERTK
MET = tested on: MET
MINK = tested on: T3, MINK
T3 construct: gene MINK1

MKK7 = tested on: MKK7
MKNK1 = tested on: MKNK1
MKNK2 = tested on: MKNK2
MLCK = tested on: T4, MLCK
T4 construct: gene MYLK3

MLK1 = tested on: T5, MLK1
T5 construct: gene MAP3K9

MLK2 = tested on: MLK2
MLK3 = tested on: MLK3
MRCKA = tested on: MRCKA
MRCKB = tested on: T6, MRCKB
T6 construct: gene CDC42BPB

MST1R = tested on: MST1R
MST1 = tested on: T7, MST1
T7 construct: gene STK4

MST2 = tested on: T8, MST2
T8 construct: gene STK3

MST3 = tested on: T9, MST3
T9 construct: gene STK24

MST4 = tested on: MST4
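Further: KINOMEscan kinase panel screen.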

| SMILES | %Inh (MEK5) [%] | %Inh (MEK6) [%] | %Inh (MELK) [%] | %Inh (MERTK) [%] | %Inh (MET) [%] | %Inh (MINK) [%] | %Inh (MKK7) [%] | %Inh (MKNK1) [%] | %Inh (MKNK2) [%] | %Inh (MLCK) [%] | %Inh (MLK1) [%] | %Inh (MLK2) [%] | %Inh (MLK3) [%] | %Inh (MRCKA) [%] | %Inh (MRCKB) [%] | %Inh (MST1R) [%] | %Inh (MST1) [%] | %Inh (MST2) [%] | %Inh (MST3) [%] | %Inh (MST4) [%] |
| --- | --- | --- | --- | --- | --- | --- | --- | --- | --- | --- | --- | --- | --- | --- | --- | --- | --- | --- | --- | --- |
| c1ccc(-c2n[nH]cc2Nc2ccnc3ccccc23)nc1 [GW694077] | 31 | 8 | 21 | 0 | 100 | 61 | 0 | 13 | 85 | 2 | 11 | 0 | 0 | 18 | 0 | 12 | 0 | 0 | 0 | 0 |
| COc1cc(Nc2nccc(-c3c(-c4cccc(NC(=O)c5c(F)cccc5F)c4)nn4ncccc34)n2)cc(OC)c1OC [GSK327238] | 99.9 | 51 | 31 | 90.2 | 79 | 44 | 0 | 5 | 5 | 47 | 9 | 39 | 50 | 100 | 98.9 | 79 | 96.6 | 92.1 | 64 | 42 |
| CSc1cccc2c(-c3ccncn3)c(-c3ccc(F)cc3)nn12 [GW514786] | 15 | 0 | 20 | 39 | 23 | 5 | 0 | 14 | 1 | 0 | 14 | 19 | 12 | 25 | 14 | 18 | 5 | 14 | 5 | 6 |
| COc1cc(Nc2ncc3c(C)nc(-c4cc5ccccc5[nH]4)n3n2)cc(OC)c1OC [GW869516] | 78 | 0 | 49 | 56 | 0 | 1 | 0 | 0 | 0 | 36 | 93.8 | 89 | 87 | 4 | 7 | 0 | 0 | 29 | 0 | 0 |
| c1ccc(Oc2ccc(Nc3ccnc4cc(-c5ccc(CNCCN6CCOCC6)o5)ccc34)cc2)nc1 [GW567145] | 100 | 0 | 0 | 9 | 0 | 37 | 0 | 0 | 19 | 10 | 0 | 0 | 0 | 0 | 0 | 16 | 0 | 0 | 11 | 0 |
| Cc1ccc(C)c(NC(=O)NC2CCN(c3ccnc(Nc4ccc(F)cc4)n3)C2)c1 (stereo not shown) [GSK1379720] | 50 | 0 | 0 | 21 | 0 | 0 | 0 | 0 | 0 | 22 | 0 | 0 | 0 | 11 | 6 | 38 | 0 | 0 | 0 | 0 |
| COc1cccc(C2=C(Nc3ccc(Cl)c(C(=O)O)c3)C(=O)NC2=O)c1 [SB-390769] | 18 | 0 | 7 | 0 | 8 | 100 | 18 | 4 | 5 | 100 | 4 | 0 | 0 | 12 | 0 | 100 | 25 | 51 | 0 | 96.3 |
| Cl.c1ccc(-c2ccc3c(Nc4ccc5[nH]ccc5c4)ccnc3c2)nc1 [GW440138] | 83 | 0 | 0 | 34 | 0 | 75 | 0 | 2 | 0 | 0 | 0 | 0 | 0 | 6 | 0 | 35 | 0 | 0 | 9 | 0 |
